Measured values as given in PubChem BioAssay AID1209 (Sanford-Burnham Center for Chemical Genomics, 2008).
The campaign covered roughly 190,000 compounds. About 810 (0.43%) were called active. No stated cut-off is given here; in the data, active means inhibition above about 50%; inactive means the rest. The sample as a whole holds a higher share of actives than the screen did.

These molecules were tested against Mannose-6-phosphate isomerase (Homo sapiens) (UniProt P34949) (assay: inhibitors of human PMI, primary screen, biochemical, fluorescence intensity, coupled assay (AID 1209;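 further: plate controls were DMSO vehicle for no effect and wells lacking substrate for full effect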)). Details: purified PMI enzyme, at 20 µM, active compounds read high.
Chain of Mannose-6-phosphate isomerase (Homo sapiens) (P34949 whole entry, looked up): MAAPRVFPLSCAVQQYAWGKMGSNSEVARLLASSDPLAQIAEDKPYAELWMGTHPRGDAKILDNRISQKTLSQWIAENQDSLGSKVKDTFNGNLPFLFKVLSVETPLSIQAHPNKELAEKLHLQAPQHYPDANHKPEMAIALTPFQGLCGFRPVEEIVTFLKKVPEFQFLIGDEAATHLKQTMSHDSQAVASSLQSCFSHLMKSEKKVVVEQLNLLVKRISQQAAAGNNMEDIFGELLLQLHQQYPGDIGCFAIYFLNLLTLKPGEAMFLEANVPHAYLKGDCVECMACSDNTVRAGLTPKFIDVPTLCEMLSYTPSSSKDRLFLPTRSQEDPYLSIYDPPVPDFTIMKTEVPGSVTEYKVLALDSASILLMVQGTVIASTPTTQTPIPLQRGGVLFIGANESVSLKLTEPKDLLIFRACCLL
CC1(C)CC(N2CCCCC2)=CC(=[N+]2CCCCC2)C1 was tested, and the inhibition was 34.9% (inactive). With Nn1cnnc1N/N=C/c1ccc(Cl)c([N+](=O)[O-])c1 the inhibition was 13.3% (inactive). With CCn1cc([N+](=O)[O-])c(C(=O)Nc2ccn(Cc3ccccc3F)n2)n1 the inhibition was 8.3% (inactive). CCn1cc(C2=NCCO2)c2ccccc21 was tested, and the inhibition was 0.2% (inactive). In the case of N#CC1=C2SCN(Cc3ccccc3)CN2C(=O)CC1c1cccs1 (configuration not stated), the inhibition is reported as 40.2% (inactive). For COc1cc(C(=O)N/N=C(\C)c2ccc3c(c2)OCO3)cc(OC)c1OC, the inhibition was 2.6% (inactive). COc1cccc(NC(=O)C2CC(=O)N(C)C(=Nc3cccc(F)c3)S2)c1 (configuration not stated) was tested, and the inhibition was 15.4% (inactive). O=c1[nH]nc(CNc2ccc(Cl)cc2Cl)c2ccccc12 was tested, and the inhibition was -11.9% (inactive). For C=CCN1C(=O)S/C(=C/c2ccc(Sc3nc4ccccc4[nH]3)o2)C1=O, the inhibition was 44.5% (inactive). COc1ccc(Nc2cc(C)nc3ccccc23)cc1 was tested, and the inhibition was 16% (inactive). CCOc1ccc(S(=O)(=O)Nc2ccc(O)c(Sc3ncn[nH]3)c2)cc1 was tested, and the inhibition was 3.2% (inactive). With Cc1oc2c(c1C(=O)c1ccc(Cl)cc1)C(=O)C(=O)c1ccccc1-2 the inhibition was 63.9% (active). In the case of CS(=O)(=O)c1ccc2nc(NC(=O)CCC(=O)c3cccs3)sc2c1, the inhibition is reported as -8.5% (inactive). COc1cc(C2CC(=O)N3CN(Cc4ccccc4)CSC3=C2C#N)ccc1OCc1ccccc1 (configuration not stated) was tested, and the inhibition was 45.4% (inactive). For O=C(CSc1nc2ccccc2c(=O)n1CCCN1CCOCC1)N1CCN(c2ccccc2)CC1, the inhibition was -4.4% (inactive). With Cc1nc2ccc(NC(=O)c3cc(S(=O)(=O)N4CCOCC4)ccc3C)cc2s1 the inhibition was 9.8% (inactive). For COc1ccc(OC)c(NS(=O)(=O)c2ccc(NC(=O)c3ccc(NS(C)(=O)=O)cc3)cc2)c1, the inhibition was 1.4% (inactive). O=C(O)CSc1nnc(Cn2nnc3ccccc32)n1CCc1ccccc1 was tested, and the inhibition was -12.5% (inactive). Cc1nnc(N/N=C\c2ccc(-c3ccccc3[N+](=O)[O-])o2)n1N was tested, and the inhibition was 57.8% (active). With Cc1ccc(O)c(C=Nc2ccc3[nH]ncc3c2)c1 the inhibition was 51.9% (active). With CCOC(=O)c1c(NC(=O)Nc2cccc(Cl)c2)sc(C)c1C the inhibition was -4.2% (inactive). With Cc1c(Br)c([N+](=O)[O-])nn1CC(=O)NCc1ccccn1 the inhibition was 101% (active). With O=C(CC(SCCO)c1ccc2c(c1)OCO2)c1ccco1 (configuration not stated) the inhibition was 10.7% (inactive). O=C(COC(=O)c1ccc(Br)cc1)NCc1ccc(F)cc1 was tested, and the inhibition was -1.2% (inactive). CCCCCN(C(=O)NC(=O)Nc1nncs1)S(C)(=O)=O was tested, and the inhibition was -0.4% (inactive). In the case of CCOC(=O)N1CCN(CCC(=O)c2ccc(Cl)cc2)CC1, the inhibition is reported as 57.4% (active). In the case of O=C(CCS(=O)(=O)c1ccc(Cl)cc1)OCC(=O)N1CCCCC1, the inhibition is reported as 9.3% (inactive). In the case of Cc1ncc(CO)c(/C=N/NC(=O)c2ccc(O)cc2)c1O, the inhibition is reported as 3.5% (inactive). Cc1cc(C)n(-c2cc(N3CCN(S(=O)(=O)c4ccc(Br)cc4)CC3)ccc2[N+](=O)[O-])n1 was tested, and the inhibition was 13.5% (inactive). With CCOc1ccc(N2C(=O)CCC2=O)cc1 the inhibition was 6.4% (inactive). With CCc1nc(SC)[nH]c(=O)c1C the inhibition was -10.9% (inactive). In the case of Cc1ccc(NS(=O)(=O)c2cc(NC(=O)c3ccc4c(c3)NC(=O)CS4)ccc2Cl)c(C)c1, the inhibition is reported as 59.3% (active).
